# The campaign covered roughly 52,000 compounds. About 4,300 (8.3%) were called active. Cut-off read from the data, not from the text of the source: active = survival mostly below about 52% (no sharp cut-off); inactive = mostly above about 56%. The entries come from a sample that favours actives as a whole.
# Test system: DeltatarO mutant
# Assay: S. aureus survival, RN4220 and DeltatarO strains – OD600, teichoic acid synthesis inhibitors, primary screen (AID 463173)
# Conditions: S. aureus RN4220 wild type/DeltatarO growth, OD600, 18 h, active compounds read low, screened at 18.75 µg/mL (by protocol)
row,Structure (SMILES),survival
1,Cc1nn2c(-c3ccccc3)cc(-c3ccccc3)nc2c1-c1ccc(Cl)cc1,78% (inactive)
2,Cc1ccc(SCC(=O)Nc2ccc3oc(-c4cccc(Cl)c4)nc3c2)cc1,72% (inactive)
3,Cc1ccc(Cl)cc1NC(=O)CCCn1c(=O)c2cccn2c2ccccc21,61% (inactive)
4,COC(=O)CN1C(C(=O)c2ccccc2)=C(OC(=O)c2ccccc2)c2ccccc2S1(=O)=O,49% (inactive)
5,CCN1C(=O)C2(c3ccccc31)c1c(oc3ccc(F)cc3c1=O)C(=O)N2CCCOC (centres undefined),64% (inactive)
6,Cc1ccc(N(Cc2cccs2)C(=O)c2ccc(Br)o2)cc1,73% (inactive)
7,Cc1ccc2nc(SCc3nc(-c4ccc(Cl)cc4)no3)[nH]c2c1,28% (active)
8,CCOC(=O)c1c(C)[nH]c(C)c1S(=O)(=O)N1CCC(C(=O)Nc2ccc(C)c(N(C)C)c2)CC1,84% (inactive)
9,CC(NC(=O)CCn1c(=O)c2cccn2c2ccc(F)cc21)c1ccccc1 (centres undefined),59% (inactive)
10,CCOc1ccccc1NC(=O)NCCn1c(=O)oc2ccc(C)cc21,71% (inactive)
11,CCOC(=O)c1cccc(NC(=O)NCc2cccn2Cc2ccccc2)c1,119% (inactive)
12,COc1ccccc1CCNC(=O)C(=O)NCC(c1ccco1)S(=O)(=O)c1ccccc1 (centres undefined),77% (inactive)
13,Cc1cc2nn(-c3ccc(F)cc3)nc2cc1NC(=O)c1ccc(OC(C)C)cc1,64% (inactive)
14,COc1ccc(NC(=O)CSc2ncc(-c3ccc(Cl)cc3)[nH]2)cc1OC,78% (inactive)
15,CCc1nn(CC(=O)NCc2ccccc2Cl)c(=O)c2cc3ccccc3n12,62% (inactive)
16,Cc1ccc(CCNC(=O)CCCn2c(=O)c3ccccc3n(CC(=O)Nc3cc(Cl)ccc3C)c2=O)cc1,116% (inactive)
17,Cc1ccc(C(=O)COC(=O)CCCC(=O)Nc2cc(C(F)(F)F)ccc2Cl)cc1C,54% (inactive)
18,O=C(CSc1nc2ccsc2c(=O)n1-c1ccc(Br)cc1)NCc1ccccc1,73% (inactive)
19,CCOC(=O)c1cccc(NC(=O)C2CCN(S(=O)(=O)c3cn(C)cn3)CC2)c1,102% (inactive)
20,O=C(CCCn1c(=O)c2cccn2c2ccccc21)NCc1ccccc1Br,43% (active)
21,Nc1nc(N)c(S(=O)(=O)c2ccccc2)c(Nc2ccc(F)cc2)n1,72% (inactive)
22,CCOC(=O)c1c(NC(=O)c2cc3nc(-c4ccc(OC)cc4)cc(C(F)(F)F)n3n2)sc2c1CCC(C)C2 (centres undefined),95% (inactive)
23,CN(C)c1ccc(-c2nc(-c3ccncc3)no2)cc1[N+](=O)[O-],81% (inactive)
24,CCCOc1ccc(NC(=O)CC2C(=O)N(c3ccc(F)cc3)C(=O)N2CC(C)C)cc1 (centres undefined),64% (inactive)

row,Structure (SMILES),survival
1,COc1cccc(CNC(=O)c2c(C)nn(-c3cccc(C)c3)c2-n2cccc2)c1,81% (inactive)
2,CC(=O)N1c2ccc(S(=O)(=O)N3CCN(c4cc(Cl)ccc4C)CC3)cc2CC1C (centres undefined),87% (inactive)
3,CN1/C(=C\C(=O)Nc2cccnc2)c2ccccc2CC1(C)C,65% (inactive)
4,CC(C)Cc1cc(C(=O)O)nc(=O)[nH]1,105% (inactive)
5,CCOc1ccc(CCNC(=O)c2ccc(-n3c(C)cc4c3CCC(C)C4)cc2)cc1OCC (centres undefined),82% (inactive)
6,COc1cccc(-c2noc(-c3cc(C(C)C)[nH]n3)n2)c1OC,73% (inactive)
7,CCC1CN(C(=O)N2CCC(C(=O)NCc3ccc(N(C)C)cc3)CC2)c2ccccc2O1 (centres undefined),73% (inactive)
8,CCCCOc1ccc(C2(C(=O)O)CCCC2)cc1,103% (inactive)
9,CCN(c1ccccc1)S(=O)(=O)c1nnc(NC(=O)c2ccco2)s1,39% (active)
10,Cc1cccc(OCC(=O)Nc2ccccc2C(=O)OCc2cc(=O)n3ccsc3n2)c1,77% (inactive)
11,COc1cc2c(cc1OC)C(c1cccc(Cl)c1)CC(=O)N2 (centres undefined),63% (inactive)
12,Cc1ccc(-n2nc3c(=O)n(C(C)C(=O)NCc4ccco4)nc(C)c3c2C)cc1 (centres undefined),47% (active)
13,O=c1c2c3c(sc2nc(NCCO)n1-c1ccccc1)CCCC3,92% (inactive)
14,Cc1ccc(NC(=O)CSc2nnc3scc(-c4ccc(Cl)cc4)n23)cc1,49% (inactive)
15,Cc1cccn2c(=O)c(C(=O)N3CCN(c4ccccc4)CC3)cnc12,49% (inactive)
16,Cc1ccc(CNCC(C)O)s1 (centres undefined),73% (inactive)
17,CC(C)CCOc1ccc(C2N=C(N)Nc3nc4ccccc4n32)cc1 (centres undefined),-3% (active)
18,COc1cc(NC(=O)c2ccc(-n3cnc4cccnc43)cc2)cc(OC)c1,55% (inactive)
19,CCc1nc2cccnc2n1-c1ccc(CC(=O)Nc2cccc(C)c2C)cc1,81% (inactive)
20,CCCCc1ccc(C(=O)Nc2ccc3nc(N4CCN(CC)CC4)cc(C)c3c2)cc1,36% (active)
21,Cc1ccc(NC(=O)c2nc(S(C)(=O)=O)ncc2N(Cc2ccco2)Cc2ccccc2F)c(C)c1,37% (active)
22,Cc1ccc(C)c(Cn2c(=O)n(Cc3ccco3)c(=O)c3oc4ccccc4c32)c1,97% (inactive)
23,CC(C)OCCCn1c(SCc2ccccc2C#N)nc2c(sc3ccccc32)c1=O,87% (inactive)
24,Cc1cccc(OCc2nnc(SC(C)C(=O)O)n2Cc2ccccc2)c1 (centres undefined),103% (inactive)

row,Structure (SMILES),survival
1,CCCCc1nn2c(=O)cc(COC(=O)c3ccccc3C)nc2s1,83% (inactive)
2,COc1ccc(CNC(=O)c2cc(=O)c3cc(C)ccc3o2)cc1,45% (active)
3,Cc1c(Cl)cccc1NC(=O)CSc1nc2ncccc2o1,6% (active)
4,COc1ccc(C(=O)N2CCC(c3ccncc3)CC2)cc1OC,-5% (active)
5,CCOC(=O)c1c(C)oc2nc(C)nc(NCC3CCN(Cc4ccccc4C)CC3)c12,86% (inactive)
6,CCCCCC1CC(CC(=O)Nc2nncs2)C(=O)O1 (centres undefined),110% (inactive)
7,CCN(C(=O)Cc1c(C(=O)O)[nH]c2ccccc12)c1ccc(OC)cc1,65% (inactive)
8,CC1CCN(c2nc3c(-c4cccc(Br)c4)nnn3c3ccccc23)CC1,104% (inactive)
9,COc1ccc(-c2nc3c(C#N)c[nH]n3c2NC2CCCC2)c(OC)c1,65% (inactive)
10,COCCCNC(=O)c1cc(-c2ccc(OC)cc2)nc2n[nH]c(-c3ccc(Cl)cc3)c12,73% (inactive)
11,Cc1cccc(N(C)S(=O)(=O)c2nnc(NC(=O)c3cccs3)s2)c1,26% (active)
12,COc1ccc(-c2nc3ccccc3n2Cc2ccc(Cl)cc2)cc1,6% (active)
13,CC(C)c1ccc(OCC(=O)Nc2cc(-c3ccccc3)no2)cc1,110% (inactive)
14,Cc1cccc(Cn2c(-c3cccs3)nc3ccccc32)c1,2% (active)
15,Fc1ccc(-c2ccc(CNCCSc3nnnn3-c3ccccc3)o2)cc1,28% (active)
16,CCOC(=O)c1c(-c2cccs2)csc1NC(C)=O,69% (inactive)
17,COc1cc(C2CC(=O)c3c([nH]c(C(=O)OC4CCCC4)c3C)C2)cc(OC)c1OC (centres undefined),51% (active)
18,COC(=O)c1ccccc1NC(=O)c1ccc2c(c1)CCN2S(=O)(=O)c1ccc(Cl)cc1,69% (inactive)
19,CCN1CCN(c2ncc3c(n2)CCN(Cc2cc(F)cc(F)c2)C3)CC1,90% (inactive)
20,CCN1CCOC(=O)C1CC(=O)Nc1ccc(C(C)=O)cc1 (centres undefined),59% (inactive)
21,Cc1ccc2nc(-c3ccc(NC(=O)COc4ccccc4)cc3)sc2c1,68% (inactive)
22,O=C(Nc1c(-c2ccccc2)nc2ccccn12)c1ccccc1F,48% (inactive)
23,Cc1coc2cc3oc(=O)c(CC(=O)NCCc4ccccc4)c(C)c3cc12,84% (inactive)
24,CCOC(=O)c1ccc(NC(=O)CN2C(=O)C(C)(C)c3ccccc32)cc1,115% (inactive)

row,Structure (SMILES),survival
1,COc1ccc(C)cc1NC(=O)CN1C(=O)COc2ccc(S(=O)(=O)N3CCC(C)CC3)cc21,69% (inactive)
2,CCc1ccc(NC(=O)C(NS(=O)(=O)c2cccs2)C(C)C)cc1 (centres undefined),55% (active)
3,COc1ccc(NC(=O)c2c(NCc3ccc(OC)c(OC)c3OC)sc3c2CCC3)c(OC)c1,83% (inactive)
4,Cc1ccc(N(CCO)S(=O)(=O)c2ccc(NC3=NS(=O)(=O)c4ccccc43)cc2)cc1,96% (inactive)
5,CCCCN(CC)C(=O)C1CCC(CNS(=O)(=O)c2cccc3nsnc23)CC1 (centres undefined),83% (inactive)
6,O=C(Cn1ncc2c3ccccc3n(Cc3ccccc3F)c2c1=O)NCCCc1ccccc1,81% (inactive)
7,COc1ccc(-n2nc(C(=O)NCc3ccc(F)cc3)c3c4ccccc4n(C)c3c2=O)cc1,88% (inactive)
8,CCOc1ccc(CCNC(=O)CCCc2nnc3n(CC)c(=O)c4sccc4n23)cc1OCC,92% (inactive)
9,Cc1ccc(C)c2sc(NC(=O)c3ccc(S(=O)(=O)N4CCCC4)cc3)nc12,25% (active)
10,CCN(CC)CCCNC(=O)c1c(C)oc2ncn(CC(C)C)c(=O)c12,70% (inactive)
11,Cc1ccc(C)c(CN2CCCN(Cc3ccccc3C)S2(=O)=O)c1,87% (inactive)
12,CCc1ccc(CNC(=O)CSc2cc(=O)n(CC)c3ccccc23)cc1,87% (inactive)
13,O=C(Nc1ccccc1)N(Cc1c[nH]c2ccccc12)C1CCCCCC1,52% (inactive)
14,Cc1ccc(CNC(=O)c2ccc3c(c2)N(Cc2cccc(C)c2)C(=O)CS3)cc1,46% (active)
15,CN(C)S(=O)(=O)c1ccc(NC(=O)CNCc2ccco2)cc1,97% (inactive)
16,COc1cc2c(cc1NC(=O)COc1cc(C)cc(C)c1)oc1ccccc12,59% (inactive)
17,CC(C)N(C(=O)CSc1nnc(CSc2ncccn2)n1C)C(C)C,58% (inactive)
18,COC(=O)CN(C#N)c1nc(SC)nc(N(C)C)n1,52% (active)
19,O=C(Cn1c(=O)nc(-c2ccccc2)c2ccccc21)Nc1ccc(Cl)c(C(F)(F)F)c1,90% (inactive)
20,CCOc1ccc(N2CC(c3nc4ccccc4n3CCCOc3ccccc3OC)CC2=O)cc1 (centres undefined),81% (inactive)
21,Cc1ccc(C2C=C(c3ccccc3)Nc3nc(NS(C)(=O)=O)nn32)cc1 (centres undefined),67% (inactive)
22,Nc1n[nH]c2c1C1(CCCC1)Cc1ccccc1-2,100% (inactive)
